Drawing on PubChem BioAssay, this text covers activity remaining for 40 compounds.

Activity calls are given as the source filed them. How the calls were made is not given here.

For this assay, the system named is Aerobactin synthetase IucA (Klebsiella pneumoniae hvKP1). As to the kind of experiment: Biochemical IucA enzyme inhibition primary screen of the Spectrum library (AID 1346200).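 Further: 100% = wells without compound and 0% = wells lacking enzyme.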 The following applies: malachite green pyrophosphate, A620, at 8 µM, stronger effect = lower value.
In the case of `CC(C(=O)O)[C@H]1CCC2C3CC=C4C[C@@H](O)CC[C@]4(C)C3CC[C@@]21C` (stereo not given in full), the activity remaining is 98.4% (inactive).

As to `CCCCOc1ccc(CC(=O)NO)cc1`, the activity remaining is 80.8% (inactive).

`COc1ccc(CCN(C)CCCC(C#N)(c2ccc(OC)c(OC)c2)C(C)C)cc1OC` (stereo not given): the activity remaining is 97.5% (inactive).

For `CC(C)(Oc1ccc(Cl)cc1)C(=O)O`, the activity remaining is 122% (inactive).

In the case of `CC1=CC(=O)CC(C)(C)C1(O)/C=C/C(C)=C\C(=O)O` (stereo not given), the activity remaining is 117% (inactive).

As to `Cc1c(C(N)=O)cc([N+](=O)[O-])cc1[N+](=O)[O-]`, the activity remaining was 106% (inactive).

Turning to `Nc1c2ccccc2nc2ccccc12`, the activity remaining is 118% (inactive).

As for `CC1(C)C(=O)C=C[C@@]2(C)C1C=C[C@]1(C)C2CC[C@@]2(C)[C@H](c3ccoc3)OC(=O)C3OC321` (stereo not given in full), the activity remaining is 102% (inactive).

`CC1=C(C/C=C(\C)CCC[C@H](C)CCC[C@H](C)CCCC(C)C)C(=O)c2ccccc2C1=O`: the activity remaining is 114% (inactive).

In the case of `CC(=O)O[C@H]1CC[C@@]2(C)C(C[C@@H](OC(C)=O)[C@]3(C)C2CC[C@@]2(C)[C@H](c4ccoc4)OC(=O)[C@H]4O[C@]423)C1(C)C` (stereo not given in full), the activity remaining is 82.9% (inactive).

For `CO/N=C1\CN(c2nc3c(cc2F)c(=O)c(C(=O)O)cn3C2CC2)CC1CN` (stereo not given), the activity remaining is 106% (inactive).

In the case of `COc1ccc2c(c1)OC/C(=C/c1ccc(OC)c(OC)c1)C2=O`, the activity remaining was 123% (inactive).

For `Cc1cc(CC(=O)O)n(C)c1C(=O)c1ccc(Cl)cc1`, the activity remaining was 77.2% (inactive).

Consider `NC(N)=NCCC[C@@H](NC(=O)[C@@H](N)Cc1ccc(O)cc1)C(=O)O`, for which the activity remaining is 110% (inactive).

Take `CCOC(=O)C(Cc1ccc(O)cc1)NC(C)=O` (stereo not given): the activity remaining was 98.7% (inactive).

As for `CC(=O)Oc1ccc(-c2cc(=O)c3c(OC(C)=O)cc(OC(C)=O)cc3o2)cc1`, the activity remaining is 122% (inactive).

As for `COc1cc(C(=O)NCc2ccc(OCCN(C)C)cc2)cc(OC)c1OC`, the activity remaining is 114% (inactive).

Take `CS(=O)(=O)OCCCCOS(C)(=O)=O`: the activity remaining is 79.2% (inactive).

As for `CC(=O)Oc1ccc2c(c1)CCC1C2CC[C@]2(C)C(=O)CCC12` (stereo not given in full), the activity remaining was 99.1% (inactive).

For `O=C(O)/C=C(\CC(=O)O)C(=O)O`, the activity remaining is 89.8% (inactive).

As to `O=C(O)c1cc(=O)c2cccc(O)c2[nH]1`, the activity remaining was 97.3% (inactive).

In the case of `CS(=O)(=O)c1ccc([C@@H](O)[C@@H](CO)NC(=O)C(Cl)Cl)cc1`, the activity remaining was 124% (inactive).

On to `C[N+](C)(C)C[C@H](O)CC(=O)[O-]`, for which the activity remaining was 100% (inactive).

As for `Nc1nc(N)c2nc(CNc3ccc(C(=O)NC(CCC(=O)O)C(=O)O)cc3)cnc2n1` (stereo not given), the activity remaining is 102% (inactive).

`C[C@H]1OC(n2cc(F)c(=O)[nH]c2=O)C(O)[C@@H]1O` (stereo not given in full): the activity remaining was 121% (inactive).

Regarding `NC(CSCSCC(N)C(=O)O)C(=O)O` (stereo not given), the activity remaining was 95.5% (inactive).

For `C#CCCCCCCCCCCCc1ccco1`, the activity remaining is 113% (inactive).

Take `O=c1c2cc(O)c(O)cc2oc2cc(O)c(C3O[C@H](CO)[C@H](O)[C@@H](O)[C@H]3O)c(O)c12` (stereo not given in full): the activity remaining is 93.6% (inactive).

As for `COc1ccc(-c2cc(C(F)F)nn2-c2ccc(S(N)(=O)=O)cc2)cc1F`, the activity remaining is 123% (inactive).

With `CCC(=O)OCC(=O)[C@@]1(OC(=O)CC)[C@@H](C)CC2C3CCC4=CC(=O)C=C[C@]4(C)C3(F)[C@@H](O)C[C@@]21C` (stereo not given in full), the activity remaining is 125% (inactive).

`CC(C(=O)O)c1ccc2c(c1)[nH]c1ccc(Cl)cc12` (stereo not given): the activity remaining is 109% (inactive).

Take `CC(=O)[C@@]1(O)CCC2C3C[C@H](C)C4=CC(=O)C=CC4(C)[C@@]3(F)[C@@H](O)C[C@@]21C` (stereo not given in full): the activity remaining is 114% (inactive).

As for `COc1cc([C@@H]2c3cc4c(cc3C(OC3O[C@@H]5COC(C)O[C@H]5[C@H](O)[C@H]3O)C3COC(=O)[C@@H]32)OCO4)cc(OC)c1O` (stereo not given in full), the activity remaining is 102% (inactive).

For the compound `CC(=O)O[C@@H]1CC[C@@]2(C)C(C[C@@H](OC(C)=O)[C@@]3(C)C4=CC(=O)O[C@@H](c5ccoc5)[C@]4(C)CCC23)C1(C)C` (stereo not given in full), the activity remaining was 121% (inactive).

Take `N[C@@H](Cc1cc(I)c(Oc2ccc(O)c(I)c2)c(I)c1)C(=O)O`: the activity remaining is 125% (inactive).

Take `CC(=O)OC1CCC2(C)C3CC(=O)C4(C)C(CC5OC6(CCC(C)CO6)[C@@H](C)C54)C3CC[C@H]2C1` (stereo not given in full): the activity remaining was 102% (inactive).

Consider `COc1cccc2c1C(=O)c1c(O)c3c(c(O)c1C2=O)C[C@@](O)(C(C)=O)C[C@@H]3O[C@H]1C[C@H](N)[C@H](O)[C@H](C)O1`, for which the activity remaining is 75.3% (inactive).

With `CC(=O)OCC(=O)[C@@]12OC(C)(C)O[C@@H]1CC1C3C[C@H](F)C4=CC(=O)C=C[C@]4(C)[C@@]3(F)[C@@H](O)C[C@@]12C` (stereo not given in full), the activity remaining is 100% (inactive).

For `Nc1ccccc1C(=O)CC(N)C(=O)O` (stereo not given), the activity remaining is 118% (inactive).

`O=C(O)[C@H]1/C(=C/CO)O[C@@H]2CC(=O)N21`: the activity remaining was 112% (inactive).
